Results filed as inconclusive are left out. Calls of active or inactive are those of the source. Unless noted, calls come from the whole dose curve; as a rule, active = well fitted curve in the direction sought with a large enough effect in the repeat runs; inconclusive = weak or mixed curves; inactive = no such curve, though single readings can be large; an effect the other way counts as inactive or inconclusive.
Tests used:
[1] = qHTS RealTime-Glo MT Cell Viability Assay in HEK293 cells - 0 hour (AID 1224880); note: top concentration of the series differs between compounds; nearly all actives have a fitted effect of over 45% in size
In short: (§1)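 Luminescence readout at each listed time point; HEK293, 600 cells/well, RealTime-Glo MT reagent added with cells; compounds pinned (23 nL in DMSO) after 5 h at 37 C; continuous culture at 37 C.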

[2] = A CellTox Green Cytotoxicity Assay to monitor cytotoxicity in HEK293 cells - 32 hour (AID 1224881); note: nearly all actives have a fitted effect of over 40% in size
In short: (§2)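 Read-out: fluorescence of a cell-impermeant cyanine dye staining DNA of dead cells, proportional to cytotoxicity. HEK293, 600 cells/well with reagent, compound (23 nL DMSO) added after 5 h; reads at 0, 8, 16, 24, 32, 40 h.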

[3] = A CellTox Green Cytotoxicity Assay to monitor cytotoxicity in HepG2 cells - 0 hour (AID 1224882); note: nearly all actives have a fitted effect of over 35% in size
In short: (§3)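 HepG2, 600 cells/well premixed w/ CellTox Green; 5 h settle, 37 C/5% CO2; pintool cpd add (DMSO); 37 C, 40 h; fluorescence read at 0, 8, 16, 24, 32, 40 h.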

[4] = A CellTox Green Cytotoxicity Assay to monitor cytotoxicity in HepG2 cells - 32 hour (AID 1224883); note: nearly all actives have a fitted effect of over 50% in size
In short: as §3

[5] = A CellTox Green Cytotoxicity Assay to monitor cytotoxicity in HEK293 cells - 8 hour (AID 1224884); note: nearly all actives have a fitted effect of over 35% in size
In short: as §2

[6] = qHTS RealTime-Glo MT Cell Viability Assay in HepG2 cells - 16 hour (AID 1224885); note: nearly all actives have a fitted effect of over 50% in size
In short: (§4)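 HepG2 cells were seeded at 600 cells/well together with NanoLuc luciferase and a cell-permeant prosubstrate, preincubated 5 h at 37 C/5% CO2, then pin-dosed with compounds in DMSO. Nonlytic luminescence from viable cells was read at each time point.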

[7] = qHTS RealTime-Glo MT Cell Viability Assay in HEK293 cells - 24 hour (AID 1224886); note: top concentration of the series differs between compounds; nearly all actives have a fitted effect of over 50% in size
In short: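 HEK293 cells were seeded at 600 cells/well together with NanoLuc luciferase and cell-permeant prosubstrate, preincubated 5 h at 37 C/5% CO2, then given compound in DMSO by pintool. Luminescence from viable-cell prosubstrate reduction was read repeatedly over 40 h.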

[8] = qHTS RealTime-Glo MT Cell Viability Assay in HEK293 cells - 8 hour (AID 1224887); note: top concentration of the series differs between compounds; nearly all actives have a fitted effect of over 50% in size
In short: as §1

[9] = A CellTox Green Cytotoxicity Assay to monitor cytotoxicity in HEK293 cells - 16 hour (AID 1224888); note: nearly all actives have a fitted effect of over 35% in size
In short: as §2

[10] = qHTS RealTime-Glo MT Cell Viability Assay in HepG2 cells - 0 hour (AID 1224889); note: nearly all actives have a fitted effect of over 50% in size
In short: as §4

[11] = A CellTox Green Cytotoxicity Assay to monitor cytotoxicity in HepG2 cells - 8 hour (AID 1224890); note: nearly all actives have a fitted effect of over 45% in size
In short: as §3

[12] = qHTS assay to identify small molecule antagonists of the estrogen receptor alpha (ER-alpha) signaling pathway using the BG1 cell line in the presence of 0.1 nM 17-beta-estradiol - cell viability counter screen (AID 1259241); note: nearly all actives have a fitted effect of over 40% in size
In short: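 Viability in VM7Luc4E2 cells after 22 hr compound exposure under 0.1 nM 17beta-estradiol stimulation, by CellTiter-Fluor.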

[13] = qHTS assay to identify small molecule antagonists of the androgen receptor (AR) signaling pathway using the MDA cell line in the presence of 0.5 nM R1881 - cell viability counter screen (AID 1259242); note: nearly all actives have a fitted effect of over 45% in size
In short: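 Live-cell protease fluorescence, CellTiter-Fluor, 30 min at 37C. Cells: MDA-kb2, 3,000/well, preincubated 5 hr. Compounds plus 0.5 nM R1881 final, 16 hr, 37C, 0% CO2.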

[14] = molecular target: Estrogen receptor (Homo sapiens) (UniProt P03372); test: qHTS assay to identify small molecule antagonists of the estrogen receptor alpha (ER-alpha) signaling pathway using the BG1 cell line in the presence of 0.1 nM 17-beta-estradiol (AID 1259244); note: nearly all actives have a fitted effect of over 50% in size
Chain of Estrogen receptor (Homo sapiens) (P03372 whole entry, looked up): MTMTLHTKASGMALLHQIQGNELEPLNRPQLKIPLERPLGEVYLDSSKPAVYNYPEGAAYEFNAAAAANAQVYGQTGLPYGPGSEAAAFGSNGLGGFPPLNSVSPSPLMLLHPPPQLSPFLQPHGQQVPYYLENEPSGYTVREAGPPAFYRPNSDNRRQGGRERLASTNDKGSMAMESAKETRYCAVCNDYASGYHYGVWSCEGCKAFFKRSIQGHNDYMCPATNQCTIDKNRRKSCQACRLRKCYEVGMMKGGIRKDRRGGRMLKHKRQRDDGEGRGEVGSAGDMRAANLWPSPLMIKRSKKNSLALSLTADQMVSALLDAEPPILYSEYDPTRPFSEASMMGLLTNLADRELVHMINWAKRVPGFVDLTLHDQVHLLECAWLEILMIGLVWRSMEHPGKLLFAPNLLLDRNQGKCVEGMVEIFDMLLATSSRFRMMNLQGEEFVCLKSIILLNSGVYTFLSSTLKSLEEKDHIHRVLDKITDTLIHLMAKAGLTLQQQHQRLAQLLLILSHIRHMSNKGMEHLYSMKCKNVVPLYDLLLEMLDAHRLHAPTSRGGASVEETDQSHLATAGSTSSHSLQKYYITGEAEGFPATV
In short: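 Luminescence after ONE-Glo (30 min, room temperature) measured ERE-luciferase activity in VM7Luc4E2 cells treated 22 h with compound and 0.1 nM final 17beta-estradiol as stimulator.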

[15] = qHTS assay to identify small molecule HDAC inhibitors (AID 1259364); note: potency is the fitted concentration of half-maximal effect;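 note: wild-type HCT-116 cells with endogenous class I/II HDAC activity; nearly all actives have a fitted effect of over 45% in size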
In short: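 HCT-116 (wild type), 1,500 cells/well, overnight; compound 2 hr 37C 5% CO2; HDAC-Glo I/II reagent 30 min RT; luminescence readout.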

[16] = qHTS assay to identify small molecule HDAC inhibitors - cell viability counter screen (AID 1259365)
In short: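 Cytotoxicity was gauged in wild-type HCT-116 cells after a brief 2hr treatment with DMSO-dissolved compounds at 37C and 5% CO2, using CellTiter-Glo luminescence developed for 30min at room temperature.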

[17] = qHTS assay to identify small molecule antagonists of the sonic hedgehog signaling (Shh) pathway - cell viability counter screen (AID 1259367); note: nearly all actives have a fitted effect of over 55% in size
In short: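 CellTiter-Fluor signal in conditioned medium-stimulated 3T3 Gli1-Luc cells, 23 hr compound exposure, 37C.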

[18] = qHTS assay to identify small molecule agonists of the sonic hedgehog signaling (Shh) pathway - cell viability counter screen (AID 1259366); note: nearly all actives have a fitted effect of over 50% in size
In short: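 Stable Gli1-Luc NIH/3T3 clone, 2,000 cells/well. Compound exposure 24hr at 37C. Read-out: CellTiter-Fluor fluorescence.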

[19] = qHTS assay to identify small molecule phospholipidosis (PLD) inducers (AID 1259344; active = well fitted curve in the direction sought with a large enough effect; an effect the other way counts as inactive or inconclusive)
In short: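 Accumulated phospholipid, stained red by LipidTOX during 24 h compound treatment of HepG2 cells at 37 C, is quantified from images as pit number and intensity, normalised per cell using Hoechst-stained nuclei.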

[20] = molecular target: Androgen receptor (Homo sapiens) (UniProt P10275); test: qHTS assay to identify small molecule antagonists of the androgen receptor (AR) signaling pathway using the MDA cell line in the presence of 0.5 nM R1881 (AID 1259243); note: nearly all actives have a fitted effect of over 50% in size
Chain of Androgen receptor (Homo sapiens) (P10275 whole entry, looked up): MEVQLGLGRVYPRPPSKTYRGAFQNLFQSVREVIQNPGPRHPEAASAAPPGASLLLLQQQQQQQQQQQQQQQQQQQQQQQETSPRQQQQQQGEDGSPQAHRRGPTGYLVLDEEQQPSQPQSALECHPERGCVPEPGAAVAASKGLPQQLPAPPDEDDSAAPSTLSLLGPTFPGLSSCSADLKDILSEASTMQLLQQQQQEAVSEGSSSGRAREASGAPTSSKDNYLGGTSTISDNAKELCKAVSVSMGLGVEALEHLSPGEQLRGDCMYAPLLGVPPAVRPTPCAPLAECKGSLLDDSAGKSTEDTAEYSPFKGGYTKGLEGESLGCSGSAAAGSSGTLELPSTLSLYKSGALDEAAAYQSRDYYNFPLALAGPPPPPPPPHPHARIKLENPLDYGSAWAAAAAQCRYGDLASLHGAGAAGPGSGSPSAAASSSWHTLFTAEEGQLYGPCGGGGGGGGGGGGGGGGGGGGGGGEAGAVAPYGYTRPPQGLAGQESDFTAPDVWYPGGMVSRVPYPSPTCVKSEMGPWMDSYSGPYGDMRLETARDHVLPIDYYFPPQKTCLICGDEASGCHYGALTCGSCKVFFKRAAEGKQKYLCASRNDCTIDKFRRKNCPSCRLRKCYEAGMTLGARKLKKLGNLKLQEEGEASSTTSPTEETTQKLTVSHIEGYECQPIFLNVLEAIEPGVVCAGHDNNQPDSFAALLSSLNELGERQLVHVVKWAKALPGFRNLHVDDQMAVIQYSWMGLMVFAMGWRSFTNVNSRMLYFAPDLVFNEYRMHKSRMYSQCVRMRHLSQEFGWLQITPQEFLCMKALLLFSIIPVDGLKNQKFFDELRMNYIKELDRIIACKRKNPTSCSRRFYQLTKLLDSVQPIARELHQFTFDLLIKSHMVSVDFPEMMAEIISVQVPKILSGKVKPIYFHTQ
In short: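 MDA-kb2, MMTV-luc (AR/GR elements); 3,000 cells/well; cpd + 0.5 nM R1881 final; 16 hr 37C, 0% CO2; ONE-Glo 30 min RT; luminescence.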
% is set by controls: 0 for no effect and ±100 for the full control effect.

CCOC(=O)/C=C/C(=O)OCC
inactive: Potency [1] | Potency [2] | Potency [3] | Potency [4] | Potency [5] | Potency [6] | Potency [7] | Potency [8] | Potency [9] | Potency [10] | Potency [11] | Potency [12] | Potency [13] | Potency [14] | Potency [15] | Potency [16] | Potency [17]

CCC=CC#N
inactive: Potency [1] | Potency [2] | Potency [3] | Potency [4] | Potency [5] | Potency [6] | Potency [7] | Potency [8] | Potency [9] | Potency [10] | Potency [11] | Potency [12] | Potency [13] | Potency [14] | Potency [16] | Potency [18] | Potency [17]
active: Potency [15] 21 µM

CC(=O)c1cc2ccccc2s1
inactive: Potency [1] | Potency [2] | Potency [3] | Potency [4] | Potency [5] | Potency [6] | Potency [7] | Potency [8] | Potency [9] | Potency [10] | Potency [11] | Potency [12] | Potency [13] | Potency [14] | Potency [15] | Potency [16] | Potency [17]

CC(C)=CCC/C(C)=C/CC/C(C)=C/CCC(=O)OC/C=C(\C)CCC=C(C)C
inactive: Potency [1] | Potency [2] | Potency [3] | Potency [4] | Potency [5] | Potency [6] | Potency [7] | Potency [8] | Potency [9] | Potency [10] | Potency [11] | Potency [12] | Potency [13] | Potency [14] | PLD induction [19] -0.0635% [at 1.53 µM] | Potency [15] | Potency [16] | Potency [18] | Potency [17]

NC(=O)c1ccncc1
inactive: Potency [1] | Potency [2] | Potency [3] | Potency [4] | Potency [5] | Potency [6] | Potency [7] | Potency [8] | Potency [9] | Potency [10] | Potency [11] | Potency [12] | Potency [13] | Potency [20] | Potency [15] | Potency [16] | Potency [18] | Potency [17]

Cc1ccc(C(C)(C)O)cc1
inactive: Potency [1] | Potency [2] | Potency [3] | Potency [4] | Potency [5] | Potency [6] | Potency [7] | Potency [8] | Potency [9] | Potency [10] | Potency [11] | Potency [12] | Potency [13] | Potency [14] | Potency [15] | Potency [16] | Potency [18] | Potency [17]

Cc1ccccc1N=C(N)Nc1ccccc1C
inactive: Potency [1] | Potency [2] | Potency [3] | Potency [4] | Potency [5] | Potency [6] | Potency [7] | Potency [8] | Potency [9] | Potency [10] | Potency [11] | Potency [12] | Potency [13] | Potency [14] | Potency [15] | Potency [16] | Potency [18]

C[C@@H](O)[C@H]1C(=O)N2C(C(=O)O)=C([C@H]3CCCO3)S[C@H]12
inactive: Potency [1] | Potency [2] | Potency [3] | Potency [4] | Potency [5] | Potency [6] | Potency [7] | Potency [8] | Potency [9] | Potency [10] | Potency [11] | Potency [12] | Potency [13] | Potency [20] | Potency [14] | Potency [19] | Potency [15] | Potency [16] | Potency [18] | Potency [17]

C=C1CCC2CC1C2(C)C (centres undefined)
inactive: Potency [1] | Potency [2] | Potency [3] | Potency [4] | Potency [5] | Potency [6] | Potency [7] | Potency [8] | Potency [9] | Potency [10] | Potency [11] | Potency [12] | Potency [13] | Potency [14] | Potency [15] | Potency [17]

CC(=O)c1ccc([N+](=O)[O-])cc1
inactive: Potency [1] | Potency [2] | Potency [3] | Potency [4] | Potency [5] | Potency [6] | Potency [7] | Potency [8] | Potency [9] | Potency [10] | Potency [11] | Potency [12] | Potency [13] | Potency [15] | Potency [16] | Potency [18] | Potency [17]

Brc1cc(Br)c(Oc2cc(Br)c(Br)cc2Br)cc1Br
inactive: Potency [1] | Potency [2] | Potency [3] | Potency [4] | Potency [5] | Potency [6] | Potency [7] | Potency [8] | Potency [9] | Potency [11] | Potency [12] | Potency [13] | Potency [15] | Potency [17]

CC(C)=CCC1C(=O)N(c2ccccc2)N(c2ccccc2)C1=O
inactive: Potency [1] | Potency [2] | Potency [3] | Potency [4] | Potency [5] | Potency [6] | Potency [7] | Potency [8] | Potency [9] | Potency [11] | Potency [12] | Potency [13] | Potency [14] | Potency [19] | Potency [15] | Potency [16] | Potency [18] | Potency [17]

CC(=O)OCC(=O)NCCCOc1cccc(CN2CCCCC2)c1
inactive: Potency [1] | Potency [2] | Potency [3] | Potency [4] | Potency [5] | Potency [6] | Potency [7] | Potency [8] | Potency [10] | Potency [11] | Potency [12] | Potency [13] | Potency [20] | Potency [19] | Potency [15] | Potency [16] | Potency [17]

Cc1c(C)c2c(c(C)c1OC(=O)CCC(=O)OCCO)CC[C@@](C)(CCC[C@H](C)CCC[C@H](C)CCCC(C)C)O2
inactive: Potency [1] | Potency [2] | Potency [3] | Potency [4] | Potency [5] | Potency [6] | Potency [7] | Potency [8] | Potency [9] | Potency [11] | Potency [13] | Potency [14] | Potency [15] | Potency [18] | Potency [17]

O=C(Cn1ccnc1[N+](=O)[O-])NCCO
inactive: Potency [1] | Potency [2] | Potency [3] | Potency [4] | Potency [5] | Potency [6] | Potency [7] | Potency [8] | Potency [9] | Potency [11] | Potency [12] | Potency [13] | Potency [20] | Potency [19] | Potency [15] | Potency [16] | Potency [17]

Cc1ccccc1S
inactive: Potency [1] | Potency [2] | Potency [3] | Potency [4] | Potency [5] | Potency [6] | Potency [7] | Potency [8] | Potency [9] | Potency [11] | Potency [12] | Potency [13] | Potency [15] | Potency [16] | Potency [18] | Potency [17]
